Unmarked numbers belong to inactive results. Results filed as inconclusive are left out. Entries that show only a call come without a potency. The source made the active and inactive calls. Unless noted, calls come from the whole dose curve; as a rule, active = well fitted curve in the direction sought with a large enough effect in the repeat runs; inconclusive = weak or mixed curves; inactive = no such curve, though single readings can be large; an effect the other way counts as inactive or inconclusive. Positions of bridges follow the written chain, without caps; N, C: chain ends. Non-standard residues stand in square brackets, D forms with d. Residues, ends and D or L forms follow the SMILES beside them. hArg = N=C(N)NCCCC[C@H](N)C(=O)O; Mpa = O=C(O)CCS
Tests used:
[1] = qHTS assay for small molecule agonists of the p53 signaling pathway (AID 651631; calls by dose curve; note: nearly all actives have a fitted effect of over 15% in size)
Outline: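 HCT-116 p53RE-bla reporter line, 16 h compound treatment at 37 °C, then fluorescence after 2 h with B/G FRET substrate.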

[2] = qHTS assay for small molecule agonists of the p53 signaling pathway - cell viability (AID 651633; calls by dose curve;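 note: p53RE-bla HCT reporter cells with a stable beta-lactamase p53 reporter; series mostly up to about 83 µM; nearly all actives have a fitted effect of over 30% in size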)
Outline: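 Viability counter-read: CellTiter-Glo luminescence (30 min, room temperature) in the same p53RE-bla plates. These plates had been exposed to compounds for 16 h at 37 C.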

[3] = qHTS assay for small molecules that induce genotoxicity in human embryonic kidney cells expressing luciferase-tagged ATAD5 - cell viability (AID 651634; calls by dose curve; note: nearly all actives have a fitted effect of over 25% in size)
Outline: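 HEK293T ATAD5-luc cells, 2,000/well; compound 15.5 hr, 37C/5% CO2; CellTiter-Fluor 30 min, 37C; fluorescence read.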

[4] = qHTS assay for small molecule disruptors of the mitochondrial membrane potential - cell viability (AID 720634; calls by dose curve;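 note: human HepG2 liver cancer cells; series mostly up to about 83 µM; nearly all actives have a fitted effect of over 20% in size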)
Outline: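 Luminescence from CellTiter-Glo (ATP content) gave viability in HepG2 cells, read in the same wells as the MMP dye assay after 1 hr compound exposure at 37 C.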

[5] = qHTS assay to test for compound auto fluorescence at 590 nm (red) in HepG2 cells (AID 720674)
Outline: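 Red autofluorescence (Ex/Em 540/590 nm, Rose Bengal sodium equivalents) was measured in HepG2 cells, 2,000 per well in MEM plus 10% FBS, plated overnight at 37 C. Readings were taken 1 hr after adding 23 nL compound or DMSO, at 37 C and 5% CO2.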

[6] = qHTS assay to test for compound auto fluorescence at 535 nm (green) in HepG2 cells (AID 720675)
[7] = qHTS assay to test for compound auto fluorescence at 460 nm (blue) in HEK293 cells (AID 720678)
Outline: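 HEK293, 2,000 cells/well, 10% dialyzed FBS; attach 4-5 hr 37C; pin compound or DMSO; o/n 37C/5% CO2; fluorescence 405/460 nm; triamterene-equivalent units.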

[8] = qHTS assay to test for compound auto fluorescence at 590 nm (red) in HEK293 cells (AID 720679)
Outline: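 Intensity at 540nm excitation and 590nm emission is reported as Rose Bengal sodium-equivalent autofluorescence. Measurements followed overnight exposure (37C, 5% CO2) of HEK293 cells, 2,000 per well, to 23 nL compound.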

[9] = qHTS assay to test for compound auto fluorescence at 535 nm (green) in HEK293 cells (AID 720680)
[10] = qHTS assay to test for compound auto fluorescence at 460 nm (blue) in HEK293 cell free culture (AID 720681)
Outline: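 Blue fluorescence (Ex 405/Em 460 nm, triamterene-equivalent) was read immediately after pin transfer of compound or DMSO into medium (DMEM, 10% FBS) without cells.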

[11] = qHTS assay to test for compound auto fluorescence at 535 nm (green) in HEK293 cell free culture (AID 720682)
Outline: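 Steps: dispense DMEM/10% FBS into empty wells; pin in compound or DMSO; measure fluorescence at 485/535 nm. Values are fluorescein equivalents.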

[12] = qHTS assay to test for compound auto fluorescence at 590 nm (red) in HEK293 cell free culture (AID 720683)
Outline: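 Red-channel autofluorescence of compounds in culture medium (DMEM, 10% FBS), no cells, measured at 540/590 nm. Rose Bengal sodium is the reference fluorophore for equivalence.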

[13] = qHTS assay to test for compound auto fluorescence at 590 nm (red) in HepG2 cell free culture (AID 720684)
Outline: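 Cell-free; medium MEM + 10% FBS; compound or DMSO added by pintool; read Ex 540/Em 590 nm; Rose Bengal sodium as red reference fluorophore.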

[14] = qHTS assay to test for compound auto fluorescence at 460 nm (blue) in HepG2 cell free culture (AID 720685)
Outline: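 Cell-free plates of MEM plus 10% FBS received 23 nL compound or DMSO vehicle; blue-channel (405/460 nm) intensity scored against triamterene as reference fluorophore.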

[15] = qHTS assay to test for compound auto fluorescence at 535 nm (green) in HepG2 cell free culture (AID 720686)
[16] = qHTS assay to test for compound auto fluorescence at 460 nm (blue) in HepG2 cells (AID 720687)
Outline: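 Blue-channel autofluorescence (Ex/Em 405/460 nm, triamterene-equivalent) was measured after 1 hr compound exposure at 37 C, 5% CO2. Cells were HepG2, plated overnight at 37 C in MEM plus 10% FBS.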

[17] = target: Glucocorticoid receptor (Homo sapiens) (UniProt P04150); experiment: qHTS assay to identify small molecule agonists of the glucocorticoid receptor (GR) signaling pathway (AID 720691; active = well fitted activation curve with a large enough effect in the signal ratio in the repeat runs, not every such curve was filed as active; the % refers to the signal ratio)
Glucocorticoid receptor (Homo sapiens), sequence (P04150 whole entry, looked up): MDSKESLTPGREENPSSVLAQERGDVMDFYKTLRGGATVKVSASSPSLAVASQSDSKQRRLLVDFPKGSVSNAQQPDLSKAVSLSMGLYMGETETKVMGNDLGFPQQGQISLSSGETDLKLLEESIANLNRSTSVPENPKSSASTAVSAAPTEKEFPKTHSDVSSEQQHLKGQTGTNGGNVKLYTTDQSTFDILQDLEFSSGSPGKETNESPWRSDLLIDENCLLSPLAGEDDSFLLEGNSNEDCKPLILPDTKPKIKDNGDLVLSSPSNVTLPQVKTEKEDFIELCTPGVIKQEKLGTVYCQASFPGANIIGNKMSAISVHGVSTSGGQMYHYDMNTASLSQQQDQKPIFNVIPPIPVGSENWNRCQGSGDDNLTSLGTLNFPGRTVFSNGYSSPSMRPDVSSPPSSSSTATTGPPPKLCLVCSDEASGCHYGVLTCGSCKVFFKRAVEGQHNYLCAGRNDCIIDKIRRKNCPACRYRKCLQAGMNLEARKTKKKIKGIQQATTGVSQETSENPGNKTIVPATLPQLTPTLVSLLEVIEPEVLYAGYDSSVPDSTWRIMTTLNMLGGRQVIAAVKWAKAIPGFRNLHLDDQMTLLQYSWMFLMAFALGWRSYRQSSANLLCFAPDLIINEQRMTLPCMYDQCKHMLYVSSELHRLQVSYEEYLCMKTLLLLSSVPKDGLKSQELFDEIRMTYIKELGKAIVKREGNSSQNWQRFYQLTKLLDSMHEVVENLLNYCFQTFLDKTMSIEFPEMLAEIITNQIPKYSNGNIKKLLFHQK
Outline: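 HeLa GR-bla reporter line; cells pre-incubated 4 h, compound in DMSO 18 h at 37 C; LiveBLAzer B/G FRET substrate 2 h RT; fluorescence intensity read-out.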

[18] = qHTS assay for small molecule disruptors of the mitochondrial membrane potential (AID 720635); note: potency is the fitted concentration of half-maximal effect
Outline: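 Mitochondrial membrane potential tracked with Mito-MPS dye, red aggregates (ex 540/em 590 nm) against green monomers (ex 490/em 535 nm). Compound treatment 1 hr at 37C, dye 30 min in HepG2.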

[19] = target: Glucocorticoid receptor (Homo sapiens) (UniProt P04150); experiment: qHTS assay to identify small molecule antagonists of the glucocorticoid receptor (GR) signaling pathway (AID 720692; active = well fitted inhibition curve with a large enough effect in the signal ratio in the repeat runs, not every such curve was filed as active; the % refers to the signal ratio)
Outline: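 Read-out: beta-lactamase FRET substrate fluorescence, 2 h at room temperature, in HeLa cells stably carrying a GRE-driven bla reporter. Compounds were co-incubated with 5 nM dexamethasone agonist (final) for 18 h at 37 C.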

Compound	outcome [1]	outcome [2]	Potency [3]	outcome [4]	outcome [5]	outcome [6]	outcome [7]	outcome [8]	outcome [9]	outcome [10]	outcome [11]	outcome [12]	outcome [13]	outcome [14]	outcome [15]	outcome [16]	Potency [17]	Potency [18]	outcome [19]
CC(Oc1cc(Cl)ccc1Cl)C(=O)O (centres undefined)	inactive	inactive	inactive	inactive	inactive	inactive	inactive	inactive	inactive	inactive	inactive	inactive	inactive	inactive	inactive	inactive	inactive	–	–
C=CC(=O)CCCCC	inactive	inactive	inactive	inactive	inactive	inactive	inactive	inactive	inactive	inactive	inactive	inactive	inactive	inactive	inactive	inactive	–	–	–
CC(O)COC(C)(C)C (centres undefined)	inactive	inactive	inactive	inactive	inactive	inactive	inactive	inactive	inactive	inactive	inactive	inactive	inactive	inactive	inactive	inactive	inactive	–	–
c1ccc(B(c2ccccc2)c2ccccc2)cc1	inactive	inactive	inactive	–	inactive	inactive	inactive	inactive	inactive	inactive	inactive	inactive	inactive	–	inactive	inactive	inactive	61.1 µM (active)	–
CCCCC1CCC(O)CC1 (centres undefined)	inactive	inactive	inactive	inactive	inactive	inactive	inactive	inactive	inactive	inactive	inactive	inactive	inactive	inactive	inactive	inactive	inactive	inactive	–
Cc1ccc2c(c1)C(=O)c1ccccc1C2=O	inactive	inactive	inactive	–	inactive	inactive	inactive	inactive	inactive	inactive	inactive	inactive	inactive	inactive	inactive	inactive	inactive	6.09 µM (active)	–
C=CC(=O)OCC1CCCO1 (centres undefined)	inactive	inactive	inactive	inactive	inactive	inactive	inactive	inactive	inactive	inactive	inactive	inactive	inactive	–	inactive	inactive	–	–	–
NC(=O)[C@@H]1CSSCCC(=O)N[C@@H](CCCCN=C(N)N)C(=O)NCC(=O)N[C@@H](CC(=O)O)C(=O)N[C@@H](Cc2c[nH]c3ccccc23)C(=O)N2CCC[C@H]2C(=O)N1 ([Mpa][hArg]GDWPC-NH2; disulfide 1-7)	inactive	inactive	inactive	inactive	inactive	inactive	inactive	inactive	inactive	–	inactive	inactive	inactive	inactive	inactive	inactive	inactive	inactive	inactive

Reference: PubChem BioAssay (Tox21)
